Active and inactive are the calls of the source. Rule for the calls: active = hit-call score of the fitted dose curve at least 0.9, where 1 is the maximum; inactive = score below 0.9.
Experiments:
[1] = APR_HepG2_CellCycleArrest_24hr: Apredica 24-hour HepG2 Assay for Cell Cycle Arrest (AID 2282905); conditions: imaging, actives raise or lower the signal;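 note: cell cycle arrest scored as ratio of 2N to 4N nuclear DNA content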
Procedure, shortened: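 Readout: Hoechst 33342 nuclear DNA content by high-content fluorescent imaging, six images/well, 20x. Human HepG2 liver cells, 24 hr compound exposure, 0.39–200 uM, final DMSO 0.5% v/v. Gain or loss fitted relative to DMSO baseline.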

[2] = APR_HepG2_NuclearSize_24hr: Apredica 24-hour HepG2 Assay for Nuclear Size (AID 2282907); conditions: high-content imaging, actives raise or lower the signal
Procedure, shortened: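 Read-out: nuclear diameter from Hoechst 33342 (2 ug/mL) imaging of fixed HepG2 cells, 20x, six fields/well. Compounds ran at 0.39–200 uM for 24 hr, 0.5% DMSO final. Gain or loss was fitted bidirectionally relative to the DMSO baseline.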

[3] = APR_HepG2_CellLoss_24hr: Apredica 24-hour HepG2 Assay for Cell Loss (AID 2282908); conditions: high-content imaging;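 for AC50: fit in both directions so a hit may be cell loss or gain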
Procedure, shortened: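 Read-out: Hoechst 33342-stained nuclei counted by automated fluorescence imaging after formaldehyde fixation and Triton permeabilization. Ten concentrations, 0.39 to 200 uM, duplicate wells, 0.5% DMSO final. Gain or loss of signal fitted relative to DMSO baseline.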

[4] = APR_HepG2_MicrotubuleCSK_24hr: Apredica 24-hour HepG2 Assay for Microtubule CSK Stabilty (AID 2282909); conditions: HepG2 microtubule cytoskeleton imaging, actives raise or lower the signal
Procedure, shortened: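 Read-out: alpha-tubulin immunofluorescence intensity by automated high-content imaging of fixed HepG2 cells after 24 h compound treatment. Ten concentrations, 0.39 to 200 uM, in duplicate; DMSO 0.5% v/v. Taxol positive control; DMSO-normalized bidirectional curve fitting.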

[5] = APR_HepG2_MitoMembPot_24hr: Apredica 24-hour HepG2 Assay for Mitochondrial Membrane Potential (AID 2282911); conditions: imaging, actives raise or lower the signal
Procedure, shortened: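 Mitochondrial dye uptake (MitoTracker Red CMXRos, 250 nM, 30 min pre-fixation) in HepG2 after 24 hr compound exposure, 0.39–200 uM; ArrayScan images at 20x, activity fitted in both directions relative to DMSO.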

[6] = APR_HepG2_MitoMass_24hr: Apredica 24-hour HepG2 Assay for Mitochondrial Mass (AID 2282912); conditions: high-content imaging, actives raise or lower the signal
Procedure, shortened: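 HepG2, 24 hr dosing, 10 concentrations 0.39–200 uM in duplicate, DMSO 0.5% final. MitoTracker Red CMXRos 250 nM, 30 min pre-fix; 3.7% formaldehyde fix. Imaging-based fluorescence intensity; gain/loss fit vs DMSO baseline.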

[7] = APR_HepG2_CellCycleArrest_72hr: Apredica 72-hour HepG2 Assay for Cell Cycle Arrest (AID 2282914); conditions: high-content imaging, actives raise or lower the signal
Procedure, shortened: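 Using multiplexed high-content imaging, HepG2 nuclei stained with Hoechst 33342 (2 ug/mL) were analysed for DNA content after fixation and permeabilization. Treatment lasted 72 hr across 0.39–200 uM in duplicate with final DMSO 0.5% v/v; DMSO served as negative control.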

[8] = APR_HepG2_CellLoss_72hr: Apredica 72-hour HepG2 Assay for Cell Loss (AID 2282915); conditions: high-content imaging
Procedure, shortened: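 HepG2 cells exposed 72 h to compound at 0.39–200 uM (10 concentrations, duplicate) in 0.5% DMSO. Fixed with 3.7% formaldehyde and Hoechst 33342-stained. Imaged at 20x; nuclear count gives cell number, fitted bidirectionally versus DMSO.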

[9] = APR_HepG2_MitoticArrest_24hr: Apredica 24-hour HepG2 Assay for Mitotic Arrest (AID 2282910); conditions: high-content imaging, actives raise or lower the signal
Procedure, shortened: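 HepG2, 24 hr dosing, 0.39–200 uM, 0.5% DMSO final. Formaldehyde-fixed, Triton-permeabilised, anti-phospho-histone H3 plus Hoechst. ArrayScan imaging at 20x; bidirectional fit vs DMSO baseline.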

[10] = APR_HepG2_p53Act_24hr: Apredica 24-hour HepG2 Assay for p53 Activation (AID 2282913); conditions: high-content imaging, actives raise or lower the signal;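 note: p53 protein immunofluorescence averaged per cell in HepG2 with Hoechst nuclei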
Procedure, shortened: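 Following 24 hr dosing of HepG2 at 0.39–200 uM, the cells undergo formaldehyde fixation, Triton permeabilization and multiplexed antibody labeling that includes p53 (Cy5). Signal from the imaging is referenced to DMSO solvent controls.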

Measured: AC50

O=C(Oc1ccccc1)c1cccc(C(=O)Oc2ccccc2)c1
active: [8] 113 µM
not listed: [9] | [10]
inactive: all other assays above

CC(=O)O
active: [1] 97 µM | [9] 126 µM | [7] 0.16 µM | [8] 49.4 µM
inactive: [2] | [4] | [5] | [6]

CCCCCCC(CCCCCCCCCCC(=O)OCC(COC(C)=O)OC(C)=O)OC(C)=O (stereo not given)
not listed: [9]
inactive: all other assays above

CCCCc1nc2cccnc2n1Cc1ccc(-c2ccccc2-c2nnn[nH]2)cc1
active: [2] 51 µM | [3] 32.6 µM | [4] 35.7 µM | [5] 23.1 µM | [6] 28.1 µM | [10] 31.1 µM | [8] 65.2 µM
inactive: [1] | [7]

CCCCCCCCCC[N+](C)(C)[O-]
active: [3] 109 µM | [8] 140 µM
not listed: [9]
inactive: all other assays above

O=C(O)CN(CC(=O)O)CC(=O)O
inactive: all assays above

COc1ccc(OC(F)(F)F)cc1CN[C@H]1CCCN[C@H]1c1ccccc1
active: [1] 29.2 µM | [2] 33.4 µM | [3] 45.8 µM | [6] 66.7 µM | [10] 24.9 µM | [8] 27.5 µM
inactive: [4] | [5] | [7]

CCOCCOCCO
inactive: all assays above

Cn1cnc2c1c(=O)[nH]c(=O)n2C
not listed: [9] | [10]
inactive: all other assays above

O=NO
inactive: [1] | [4] | [5] | [6] | [7] | [8]

NC(=Nc1ccccc1)Nc1ccccc1
active: [9] 21.7 µM | [8] 18.1 µM
not listed: [1]
inactive: all other assays above

C=CCc1ccc(OC)c(OC)c1
not listed: [1]
inactive: all other assays above

O=C(O)CC(O)(CC(=O)O)C(=O)O
not listed: [2] | [3] | [9]
inactive: all other assays above

c1ccc2occc2c1
not listed: [2] | [3] | [9]
inactive: all other assays above

CCC(C)N(C)C(=O)c1cc2ccccc2c(-c2ccccc2Cl)n1 (stereo not given)
active: [3] 64.9 µM | [9] 66.8 µM | [6] 82.4 µM | [10] 66.9 µM | [8] 73.1 µM
inactive: [1] | [4] | [5] | [7]

C/C=C/C=C/C(=O)O
inactive: [1] | [4] | [9] | [5] | [6]
active: [7] 71.5 µM | [8] 83.7 µM

S=c1[nH]c2ccccc2s1
active: [5] 86.5 µM
not listed: [2] | [3]
inactive: all other assays above

O=C1OC(c2ccc(O)cc2)(c2ccc(O)cc2)c2ccccc21
inactive: [4] | [5]
active: [1] 81.1 µM | [3] 90.7 µM | [9] 61.4 µM | [6] 92.7 µM | [10] 51.8 µM | [7] 55.9 µM | [8] 102 µM

Cc1cc(SC2=C(O)C[C@@](CCc3ccc(N)cc3)(C(C)C)OC2=O)c(C(C)(C)C)cc1CO
active: [5] 0.0797 µM
not listed: [2] | [9]
inactive: all other assays above

CN(C)C(=O)NC1(c2ccccc2)CCN(CCC[C@]2(c3ccc(Cl)c(Cl)c3)CCCN(C(=O)c3ccccc3)C2)CC1
active: [1] 24.7 µM | [3] 24.9 µM | [4] 8.32 µM | [6] 15.4 µM | [10] 14.8 µM | [8] 16 µM
inactive: [5] | [7]

CC(COCC(C)OC(=O)c1ccccc1)OC(=O)c1ccccc1 (stereo not given)
not listed: [2] | [10]
inactive: all other assays above

Source: PubChem BioAssay (EPA / NIEHS)
